# Records with an inconclusive call do not appear. Unmarked numbers belong to inactive results. The source made the active and inactive calls. Calls follow the shape of the dose curve; as a rule, active = well fitted inhibition curve with a large enough effect; inconclusive = small, poorly fitted or top-dose-only effect; inactive = flat fitted curve, though single readings scatter.
# Biological target: Ubiquitin carboxyl-terminal hydrolase 1 (Homo sapiens) (UniProt O94782)
# Test: Inhibitors of USP1/UAF1: Pilot qHTS (AID 504865); also: nearly all actives have a fitted effect of over 35% in size;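 as to activity change, negative = inhibition: rhodamine fluorescence freed from ubiquitin-rhodamine substrate followed over time; top concentration of the series differs between compounds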
# Details: purified USP1/UAF1, Ub-rhodamine cleavage fluorescence; series mostly up to 114 µM; activity change, negative = inhibition: at the top concentration
# In short: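 USP1/UAF1 complex at 1 nM preincubated 15 min at room temperature with compound, then Ub-Rho substrate added at 150 nM final. Fluorescence (480/540 nm) read kinetically in 50 mM HEPES pH 7.8, 0.5 mM EDTA, 1 mM TCEP, 0.1 mg/ml BSA, 0.01% Tween-20.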
# % is scaled to controls: 0 for no effect and ±100 for the full control effect; potency is read from the fitted curve at half-maximal effect.
# Sequence of Ubiquitin carboxyl-terminal hydrolase 1 (Homo sapiens) (O94782 whole entry, looked up): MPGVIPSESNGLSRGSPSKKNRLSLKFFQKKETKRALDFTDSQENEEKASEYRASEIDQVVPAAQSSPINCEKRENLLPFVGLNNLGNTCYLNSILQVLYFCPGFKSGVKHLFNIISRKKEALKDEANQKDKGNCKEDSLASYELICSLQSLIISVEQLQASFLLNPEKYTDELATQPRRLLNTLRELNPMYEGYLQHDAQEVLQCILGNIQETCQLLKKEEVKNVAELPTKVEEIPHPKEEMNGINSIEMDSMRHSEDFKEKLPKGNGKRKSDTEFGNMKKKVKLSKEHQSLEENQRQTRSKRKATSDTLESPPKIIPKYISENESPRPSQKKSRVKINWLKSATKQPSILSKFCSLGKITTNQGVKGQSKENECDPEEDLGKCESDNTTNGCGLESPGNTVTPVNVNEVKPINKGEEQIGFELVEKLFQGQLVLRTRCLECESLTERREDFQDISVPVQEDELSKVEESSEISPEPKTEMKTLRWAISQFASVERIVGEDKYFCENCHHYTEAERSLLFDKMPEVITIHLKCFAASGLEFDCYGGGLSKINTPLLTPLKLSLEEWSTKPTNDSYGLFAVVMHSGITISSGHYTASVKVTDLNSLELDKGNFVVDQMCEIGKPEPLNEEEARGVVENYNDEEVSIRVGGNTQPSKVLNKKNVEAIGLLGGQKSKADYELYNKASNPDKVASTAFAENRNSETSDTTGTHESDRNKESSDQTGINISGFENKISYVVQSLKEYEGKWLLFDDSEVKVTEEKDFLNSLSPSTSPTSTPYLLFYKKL
SMILES,"activity change, negative = inhibition",Potency
CCN(CC)CCOc1ccccc1OC,-2.07%,
Cn1c(O)c(N=NC(N)=S)c2ccccc21,-14.5%,
CC(C)NCC(O)COc1ccccc1-n1cccc1 (stereo not given),-4.76%,
Cc1cc(C(=O)NCCc2ccc(S(=O)(=O)NC(=O)NN3CCCCCC3)cc2)no1,-7.9%,
CC(=O)[O][Al][O]C(C)=O,-1.8%,
CCCc1ccc(C(=O)O)cc1,-0.983%,
C#C[C@]1(O)CC[C@@H]2[C@H]3CCC4=CC(=O)CC[C@H]4[C@H]3C(=C)C[C@@]21CC,-8.19%,
CCCc1nc(C(C)(C)O)c(C(=O)OCc2oc(=O)oc2C)n1Cc1ccc(-c2ccccc2-c2nn[nH]n2)cc1,-12.5%,
NC(N)=NCC1COc2ccccc2O1 (stereo not given),-3.37%,
NC(=S)N=Nc1ccc(NN=C(N)N)cc1,,44.7 µM (active)
COC(=O)CCC[N+](C)(C)C,-3.54%,
OC/C=C/c1ccccc1,2.03%,
CC1(C)S[C@@H]2[C@H](NC(=O)C3(N)CCCCC3)C(=O)N2[C@H]1C(=O)O,-13.6% [at 54.9 µM],
CC(CC=O)CCCC(C)(C)O (stereo not given),-9.96%,
Cc1cccc(C)c1NC(=O)C1CCCCN1C (stereo not given),3.96%,
O[C@@H]([C@H](O)[C@H](O)CBr)[C@H](O)CBr,4.31%,
Nc1ncnc2c1ncn2CCOCP(=O)(O)O,-6.23%,
O=C(O)CCCC/C=C(\c1ccccc1)c1cccnc1,-6.19%,

SMILES,"activity change, negative = inhibition",Potency
O=C(OC1C[C@@H]2CC3C[C@H](C1)N2CC3=O)c1c[nH]c2ccccc12 (stereo not given in full),-7.29%,
CN1c2c(nc(N)[nH]c2=O)NCC1CNc1ccc(C(=O)NC(CCC(=O)O)C(=O)O)cc1 (stereo not given),-7.34%,
CC(=O)Oc1cc(C(F)(F)F)ccc1C(=O)O,-0.994% [at 54.9 µM],
CCCCC[C@H](O)/C=C/[C@@H]1[C@H]2C/C(=C/CCCC(=O)O)O[C@H]2C[C@H]1O,-8.1%,
CC(C)(C)CC(C)(C)c1cc(Cc2cc(C(C)(C)CC(C)(C)C)cc(-n3nc4ccccc4n3)c2O)c(O)c(-n2nc3ccccc3n2)c1,-3.83%,
CN1C(=O)OC(C)(C)C1=O,0.214% [at 54.9 µM],
O=C1N=C2SCCN2C(=O)C1Cc1ccc(Cl)cc1 (stereo not given),1.97%,
CC(=O)c1ccc2c(c1)N(CCCN1CCN(CCO)CC1)c1ccccc1S2,-14.8%,
CC1C(=O)CC2C3(C)CCC2(C(C)C(=O)O)C(=O)C13 (stereo not given),-2.2%,
N=C(N)c1ccc(/C=C/c2ccc(C(=N)N)cc2O)cc1,-11%,
c1ccc2c(c1)OCC(CN1CCCCC1)O2 (stereo not given),0.458%,
CC1(O)CCC(C(C)(C)O)CC1 (stereo not given),-9.87%,
O=C(O)/C=C/C(=O)Nc1ccc(S(=O)(=O)Nc2nccs2)cc1,-8.19%,
Oc1ccc(Cl)c2c1CCC2,-14.5%,
CCOC(=O)[C@@H](N)CS,3.9%,
O=C(O)CCC(=O)c1ccc(-c2ccccc2)cc1,2.19% [at 54.9 µM],
CN(C)CCCSc1ccccc1NC(=O)/C=C/c1ccccc1,-6.82%,

# Source: PubChem BioAssay (NCATS)
